Drawing on PubChem BioAssay AID1508600 (Functional Genomics Laboratory (NCATS/FGL), 2020), this text covers z-score for 68 sequences.

Among all 53,000 sequences or so, about 3,700 (7%) were called active. Many of the other results were omitted from the sample, so actives are more common in it than they were. Values without a mark were called inactive.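 Rule for the calls: active = gene knockdowns whose robust z-score for IL-1 alpha signal is at least 2 or at most -2, so actives lie on both sides; inactive = the rest.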

This experiment can be described thus: Components of the Cytosolic LPS Sensing Pathway: Gene Identification via Genome-wide siRNA Screen.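 Note: robust z of the log signal after scaling to non-targeting control siRNA wells of the plate.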 The note with it: RAW264.7 macrophages, IL-1a HTRF, actives lie on both sides, screened at 100 nM (by protocol), cells primed 5 h with Pam3CSK4 first. The essentials: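 Supernatant IL-1a by HTRF from RAW264.7 cells primed with Pam3CSK4 (5 hours) and transfected with LipidA (24 hour) after 48h siRNA knockdown at 100 nM; cell viability checked with CellTiter-Glo.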
GGCUGUCAAAACAGUGCUCTT against Hmgcs2: the z-score is 1.45.

Consider GGAAUUCAUACCCUUGUUGTT against B3gnt5, for which the z-score is -0.486.

Consider “ACCAGCACGACAGAUGCUATT against Pla2g12a”, for which the z-score was 3.15 (active).

For CCUGAAGAAAGAAUCCCUATT against Nobox, the z-score is 0.241.

GGAGGACCAUUGUAAGUAGTT against 9930022D16Rik: the z-score was 2.17 (active).

Turning to CCAAAGGUGACCACAGAUUTT against Zfp444, the z-score is 1.13.

As for GCUAAGUGCUCGAAUCCGATT against Cnppd1, the z-score was -0.326.

Regarding GUAGAAGAUGGAAUUUUUGTT against Rpl22l1, the z-score is 0.048.

On to CCCAGGCUAUUUCAACAAUTT against Arhgef11, for which the z-score was -1.24.

With GGGCAGCUCAUGUCCUAUATT against Scfd2, the z-score was -0.421.

Turning to GGACAAGUCGAAGAGUGAGTT against Ing1, the z-score is -2.26 (active).

In the case of “GGAGAAGUUCCCUAACAUGTT against Ppan”, the z-score is -1.

Consider GAAUCCGAGAUACGAGCCUTT against H2-D4, for which the z-score is 0.0829.

GCUUUUGUGACUCUGCUGATT against Raver1: the z-score is -1.41.

CGUGACCAUCAGGCUAAAGTT against Ecrg4: the z-score is 3.42 (active).

GGAUACCACUUUAGAACCATT against Fgfr2: the z-score is 0.484.

For GGAAUAUGUGUGGACUAGATT against Tor3a, the z-score was -0.265.

With GCUAAUUCCCUGGCCUCAATT against Tro, the z-score was -0.627.

As to CCGCUACCAGAUAAACUCGTT against BC053393, the z-score is 0.984.

As to “GGGUAUGGUUUCAUCACUUTT against Boll”, the z-score is -2.71 (active).

In the case of GGAAGGUGGAGAAAAUCCGTT against Hhipl2, the z-score was 0.585.

For GCAUGAAUUGUGGAAGAGATT against Csnk1a1, the z-score is 2.71 (active).

As to GCUGAUAAACCACUUGUGATT against Olfr1287, the z-score is -0.804.

Turning to GGGUGUCAACCCUUUAGAUTT against C130026I21Rik, the z-score is 0.685.

In the case of GCCGAGUCUCAGCUUGUAATT against Dnajc3, the z-score is 0.258.

Consider GCUAAGUUAAGCUUAAUACTT against Rbl1, for which the z-score was 3.33 (active).

Regarding GGUGAUGUAUUAUUAUCCATT against Defb12, the z-score is 0.277.

GGCAUUUAAAUCUGUGUGUTT against Slc39a6: the z-score is -0.471.

For the sequence GGUGACAGAGAUUUUCGAATT against Tbc1d22a, the z-score was 0.931.

With GGUAAUUAAAACCAUGGAGTT against Rex1bd, the z-score was -0.0412.

On to GGACAUUUGAUAUUGAAGATT against B3gnt2, for which the z-score was -1.88.

For GCAUUCAUUGAUCAAUUCUTT against Zbtb6, the z-score is 2 (active).

On to GGUGCAACAAUCAUUUGAATT against Casp4, for which the z-score was -0.431.

Take GGCCUUUGCAUGCAAUAGUTT against Zfp119b: the z-score was 0.0596.

For GGAGUUUCUACGUGUAUGCTT against Tpra1, the z-score is -0.161.

With GCAUCUGUGCCGAUUAAAATT against Asb15, the z-score is 1.32.

As for GGCUAAAAUAAAGAAGAAGTT against Cfap100, the z-score is 0.00546.

In the case of GGUUCUGGAGAACAGAGUCTT against 4930483J18Rik, the z-score is -0.44.

In the case of GGUAAUGUUCUCCUUUGAATT against Dok1, the z-score was 4.89 (active).

As for “GGAUCUUUGCUACAAAAACTT against Fhl5”, the z-score is 0.48.

Consider GGACAGGAAGAAAAGAAACTT against Vmn2r-ps11, for which the z-score was -1.19.

With CCGUGUCUUAGGUGAUCACTT against H2-DMb1, the z-score is 0.391.

As for GCUGAUGUUAAAUUCGCAGTT against Serpinb3b, the z-score is 1.33.

Regarding GGACACAGCAAGAAGAUACTT against Wfdc12, the z-score was -1.79.

GCCUGUUAUAUGUGGCCUUTT against Olfr1352: the z-score was 0.673.

In the case of GGCCAAGGAAAUAUCAAUGTT against Alg14, the z-score was 2.69 (active).

As for GGCUCUCUGGAGAAUCAUGTT against Slc25a28, the z-score is 0.0751.

As to GCCGUGAUGCCUAAAAUGCTT against Olfr543, the z-score was -0.306.

GGUAAAGACUGGAUGGCUATT against Art5: the z-score was 2.14 (active).

With “GGGAGAGUCAAAAAAAGAUTT against Khdrbs1”, the z-score was -0.536.

As to GGAUGUCCGGAAGAUGUUUTT against Celf3, the z-score was -0.284.

Take CGGAGCCAAAUACGAAGGGTT against Jph3: the z-score was -0.548.

For GGAGCUGUCAUUUAAGAAATT against Sorbs2, the z-score was 2.42 (active).

As for CCCUUAUUGCUAGACCUAGTT against Map3k11, the z-score was -1.13.

Turning to GGAAUUCAAUCAGUUUGCUTT against Dysf, the z-score was 1.06.

For the sequence GACUCAUUCUGCAAUGAAGTT against Ifna5, the z-score was 0.105.

For GGCCUAUUGUAAAAACCCATT against Taf1b, the z-score is -2.56 (active).

For the sequence GGCACACCUUUUGUUAGUGTT against Ywhag, the z-score was -1.94.

With GGGAAUUUCGGCUGUUUUATT against Cts8, the z-score is 1.85.

GCCCAUCACAAAUAAACAATT against B230340J04Rik: the z-score is -1.17.

As for GGAAAAAUGGAAACCUAAGTT against Nipal3, the z-score was 1.16.

As for GGUAUACACAUGAAAACCATT against Ccdc137, the z-score was -0.548.

As for GCGGAGAGAUCAAAGCGAUTT against Iltifb, the z-score was -2.05 (active).

As to GGACUGUGAUUGUUUCAGATT against Mep1a, the z-score is -0.0817.

In the case of GGAAAAGGCCGAUUUCGUGTT against Dixdc1, the z-score is 0.556.

Turning to GCUACCCAUGAGCUUUCGATT against S100a3, the z-score was 0.495.

In the case of “GCACCAUGUAUACAAAAGATT against Pcdhb3”, the z-score is 0.0679.

As to GACUUCGGACAAAUGGUGCTT against Lce1f, the z-score was 2.27 (active).
